Test results as given in PubChem BioAssay (NCATS).
Results filed as inconclusive are left out. Unmarked numbers belong to inactive results. Activity calls are given as the source filed them. The call rests on the fitted dose curve; in most records, active means well fitted activation curve with a large enough effect; inconclusive means small, poorly fitted or top-dose-only effect; inactive means no such curve, though single readings can be large or run the other way. Peptide text beside a SMILES is read from it. * marks the point of attachment. Hexanoyl = CCCCCC(=O)*

Assay: Redox Reaction Profiling qHTS: Assay Interference Panel against the NCATS CANVASS Library (AID 1347401)
Settings: resazurin-DTT redox cycling, fluorescence, 15 min; series mostly up to 57.1 µM; activation (redox signal): at the top concentration
Source text: Natural products and their derivatives continue to be wellsprings of nascent therapeutic potential. However, many laboratories have limited resources for biological evaluation, leaving their previously isolated or synthesized compounds largely or completely untested. To address this issue, the Canvass library of natural products was assembled (https://tripod.nih.gov/canvass), in collaboration with academic and industry researchers, for quantitative high-throughput screening (qHTS) across a diverse set of cell-based and biochemical assays. The pure (>85% purity by liquid chromatography/mass spectrometry [LC/MS]) Canvass library of 346 natural products were submitted by 45 academic laboratories and companies around the world. We collected pure natural products to circumvent deconvolution and structure elucidation due to time and resource limitations. The library was formatted into 1536-well plates and evaluated in 50 qHTS (in an 11-pnt concentration series) bioassays with broad scope of disease-relevant mechanisms. The resulting data set from 50 different assays was then systematically analyzed to identify overall trends and specific natural products with interesting biological activities. Reported herein are the results of each individual qHTS and their corresponding assay protocol. This profiling assay measures the resazurin-to-resorufin redox reaction in the presence of DTT and compound, and serves as a useful surrogate assay for measuring potential compound redox liability National Center for Advancing Translational Sciences (NCATS), Rockville, MD National Institute of Health (NIH), Bethesda, Maryland
Redox Profiling assay protocol: 1. In a black-solid bottom, medium binding, 1536-well plates (Greiner 789176), 4 uL of [1x] 5uM Resazurin + 200 uM DTT + buffer (50 mM HEPES pH 7.3 + 50 mM NaCl) was dispensed (into columns 1 - 48, rows 1 - 32) using a BioRAPTR FRD dispenser (Beckman Coulter). 2. 23 nL of compounds were pin transferred into the assay plates (columns 5 - 48) using the Kalypsis pin tool (Wako USA) equipped with a 1536-well pin heads. This yields a final concentration range of 0.002 - 127 uM. Control compound Chloranil (NCGC00091254-06) was also pinned (23 nL) into column 2, rows 1 - 32 (working concentration 10 mM, 1:2 dilution; 16 points titrations; n = 2). The final concentration range for the Chloranil was 0.002 to 57.2 uM. For 100% activation control, a single dose of 23 nL Chloranil (350 uM working concentration) was pinned to columns 3 and 4, rows 1-32 for a final concentration of 2 uM. 3. The assay plates were centrifuged for 15 seconds at 1000 rpm. 4. An initial fluorescence readout was obtained using the ViewLux plate reader (PerkinElmer) using a 525 nm excitation and a 598 nm emission filters. 5. The assay plates were incubated for 15 minutes in the dark. 6. After incubation, the final fluorescence readout was obtained using the ViewLux plate reader (PerkinElmer) using a 525 nm excitation and a 598 nm emission filters.
Potency means the concentration at half of the fitted maximal effect.

| Compound | Potency | activation (redox signal) |
| --- | --- | --- |
| COc1c(O)cc2c(c1O)C(=O)c1c(coc1C)C2=O | 24.1 µM (active) | – |
| COc1cc(C2OCC3C(c4ccc(O)c(OC)c4)OCC23)ccc1O (stereo not given) | – | -17.9% [at 11.4 µM] |
| COc1cc2c(cc1OC)[C@@H](c1ccc3c(c1)OCO3)C(C)C(C)C2=O (stereo not given in full) | – | -21.5% |
| CN1C(=O)C(=O)N2C(=C[C@]3(c4c[nH]c5ccccc45)c4ccccc4N[C@H]23)C1=O | – | -7.15% |
| O=c1cc(-c2ccc(O)cc2)oc2cc(O)c([C@@H]3OC(CO)[C@H](O)[C@@H](O)[C@H]3O)c(O)c12 (stereo not given in full) | – | -27.3% |
| CC(=O)c1c(C)cc2c(c1O)C(=O)c1c(O)cc(O)cc1C2=O | – | -14% |
| C=C[C@]1(C)CC[C@@H]([C@H](C)C(=O)/C=C/C(C)(C)O)O1 | – | -12.3% |
| CC1(C)CC[C@]2(CO)CC[C@]3(C)C(=CCC4[C@@]5(C)CC[C@H](O)C(C)(C)C5CC[C@]43C)C2C1 (stereo not given in full) | – | -27.9% |
| CN1CCc2cc3c(c4c2C1(C)C(=O)c1cc(O)ccc1-4)OCO3 (stereo not given) | – | 0.933% |
| Cc1cc(O)cc2c1C(=O)c1c(O)cc(O)cc1C2=O | – | -16.8% |
| C/C=C/C1C=CC2CC(C)CC(C)C2C1C(=O)CC(=O)NC(CO)C/C=C/CCCCC (stereo not given) | – | -19.6% |
| CN1CC[C@]2(c3cccc4c3N[C@H]3N(C)CC[C@@]43[C@]34CCN(C)[C@H]3Nc3ccccc34)c3ccccc3N[C@H]12 | – | -16.5% |
| COC(=O)c1cccc2oc(-c3cccc4oc(-c5c(C)cccc5O)nc34)nc12 | – | -4.1% |
| COc1cc2c(cc1OC)[C@@H](c1ccc3c(c1)OCO3)C(C)[C@@H](C)C2=O (stereo not given in full) | – | -19.8% |
| C/C=C/[C@H]1[C@H]2C(=O)c3c(O)c(C)c(O)c(C)c3[C@]1(C(=O)O)C(=O)C=C2C | – | -18.5% |
| O[C@H]1c2ccccc2-c2c3c(cc4c2[C@@H]1NCC4)OCO3 | 19.2 µM (active) | – |
| COc1cc(C2C3=C(Cc4cc5c(cc42)OCO5)C(=O)OC3)cc(OC)c1OC (stereo not given) | – | -19.9% |
| CC[C@@H]1[C@H](C)[C@H](c2cc(OC)c(OC)cc2OC)[C@@H](C)[C@H](c2cc(OC)c(OC)cc2OC)[C@]12C=C(OC)C(=O)C=C2OC | – | -20.8% |
| C=CC(CCCCC)C1C(=O)NC(=O)C1C(=O)C1C2C(C)CC(C(=O)O)CC2CC1(O)C(=O)/C=C/C (stereo not given) | – | -22.1% |
| COC(=O)C1=C[C@]23C[C@@H](C)CC[C@@H]2[C@@]2(C)CC[C@@H](C(C)C)[C@@](O)(O3)[C@@H]12 | – | -16% |

| Compound | Potency | activation (redox signal) |
| --- | --- | --- |
| CCC(=O)N[C@@H](C[C@H](C)C(Cl)(Cl)Cl)C(=O)N1C(=O)C=C(OC)[C@@H]1CC(C)C | – | -17.5% |
| O=C1CC(c2ccc(O)cc2)Oc2ccccc21 (stereo not given) | – | -25.5% |
| COc1ccc2[nH]c3c(c2c1)CCN1C[C@H]2C[C@@H](OC(=O)c4cc(OC)c(OC)c(OC)c4)[C@H](OC)[C@@H](OC)[C@H]2C[C@H]31 | – | -21.5% |
| COc1cc2ccc(=O)oc2c(O)c1O[C@@H]1O[C@H](CO)[C@@H](O)[C@H](O)[C@H]1O | – | 3.53% [at 34.1 µM] |
| C[C@H]1C=C[C@H]2CCCC[C@@H]2[C@H]1C(=O)[C@H]1CC2=C(C(=O)O)CCN2C1=O | – | -12% |
| C=C1C[C@]23C=CC(=O)[C@@](C)(CCCC(C)C(=O)N[C@@H](CO)C(=O)O)[C@@H]2C[C@@H]1CC3 (stereo not given in full) | – | -3.12% |
| O=Cc1ccc2n1C[C@]1(C[C@H](O)[C@@H](CO)O1)OC2 | – | -20.8% |
| C=C[C@]1(C)CC[C@@H]([C@H](C)C(=O)CC=C(C)C)O1 | – | -15.5% |
| C/C(=C\[C@H](C)C(=O)CCCC1CC(=O)NC(=O)C1)[C@@H]1OC(=O)/C=C/CC/C=C/[C@H](O)[C@@H](O)[C@@H]1C | 24.1 µM (active) | – |
| CC(=O)O[C@H]1c2ccccc2-c2c3c(cc4c2[C@@H]1N(C(C)=O)CC4)OCO3 | – | 6.79% |
| C[n+]1cc2cc(C(N)=O)[nH]c3c(=N)c(Cl)c(N)c1c23 | 1.92 µM (active) | – |
| O=C(OC[C@H]1O[C@@H](OC(=O)c2cc(O)c(O)c(O)c2)[C@H](OC(=O)c2cc(O)c(O)c(O)c2)[C@@H](OC(=O)c2cc(O)c(O)c(O)c2)[C@@H]1OC(=O)c1cc(O)c(O)c(O)c1)c1cc(O)c(O)c(O)c1 | 24.1 µM (active) | – |
| CC1=C2CC[C@]3(C)[C@H](CC=C4[C@@H]5CC(C)(C)CC[C@@H]5C(=O)[C@H](O)[C@]43C)[C@@]2(C)C=C(O)C1=O | – | -25.8% |
| CC(C)=CCC/C(C)=C/Cc1cc([C@@H]2CC(=O)c3c(cc(O)c(CC=C(C)C)c3O)O2)ccc1O | – | -31.4% |
| CC(C)=CCC[C@]12c3cc4c(cc3CC[C@@]1(C)[C@H](C)CC[C@@H]2O)[nH]c1ccccc14 | – | -18.5% |
| C[C@H](CCC(O)C(C)(O)CO)[C@@]1(O)CC[C@@]2(C)C3=C(CC[C@@]21C)[C@@]1(C)CCC(OC(=O)CCC(=O)O)C(C)(C)[C@@H]1CC3 (stereo not given in full) | – | -12.7% |
| COc1c(O)cc(O)c2c(=O)cc(-c3ccccc3)oc12 | – | -30.1% |
| CCCCCC(=O)N[C@@H](CC(C)C)C(=O)N[C@H](C=O)CCC(=O)O (Hexanoyl-Leu-Glu-aldehyde) | – | -10.6% |
| C/C=C1/C2=CCCN3C(=O)O[C@H]([C@H]1O)[C@H]23 | – | -5.75% |
| C=C[C@@](C)(O)CC[C@@H]1[C@@]2(C)CCCC(C)(C)[C@@H]2CC[C@@]1(C)O | – | -12.9% |
